# Tests used:
# Test in all cases: DAPPL (digital affinity profiling via proximity ligation, sequencing); 10 mM Tris-HCl pH 7.5, 50 mM NaCl, 1 mM DTT, 4% glycerol, room temperature, 30 min; GST-TFs on glutathione beads, 16-mer random dsDNA library, 0.1% formaldehyde crosslink after washing; high values mean tight binding
# Conditions in all cases: protein: recombinant; tags: N-terminal GST; dsDNA, one strand shown
# [1] = biological target: T1, FLI1 (Homo sapiens, UniProt Q01543 1-452)
# T1 sequence: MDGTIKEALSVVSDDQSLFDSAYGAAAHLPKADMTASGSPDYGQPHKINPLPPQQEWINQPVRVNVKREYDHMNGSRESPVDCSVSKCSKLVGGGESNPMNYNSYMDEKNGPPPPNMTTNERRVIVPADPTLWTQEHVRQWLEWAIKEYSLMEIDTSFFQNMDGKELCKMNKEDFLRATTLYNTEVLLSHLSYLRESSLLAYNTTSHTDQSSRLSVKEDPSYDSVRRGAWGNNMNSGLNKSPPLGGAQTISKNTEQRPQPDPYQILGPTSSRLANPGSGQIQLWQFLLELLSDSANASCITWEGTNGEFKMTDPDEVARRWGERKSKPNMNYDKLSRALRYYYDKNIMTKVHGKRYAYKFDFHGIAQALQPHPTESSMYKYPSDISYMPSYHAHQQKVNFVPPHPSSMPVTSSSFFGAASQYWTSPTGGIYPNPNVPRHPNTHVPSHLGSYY
# In short: (§1)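 Sequencing on an Illumina NextSeq500 followed washing, crosslinking with 0.1% formaldehyde, proximity ligation (BsaI/T4 ligase, 1 h, 37 °C) and PCR amplification of pools that had been incubated for 30 min at room temperature with 200 nmole of a random double-stranded 16-mer DNA library in Tris/NaCl/DTT/glycerol buffer. Each pool held DNA-barcoded human transcription factors, expressed in yeast as GST fusions and captured on glutathione beads, plus a tag-only sample. Binding signal is a hexamer's read frequency for a factor divided by its frequency in the tag-only sample.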
# [2] = biological target: T2, ELK1 (Homo sapiens, UniProt P19419 1-428)
# T2 sequence: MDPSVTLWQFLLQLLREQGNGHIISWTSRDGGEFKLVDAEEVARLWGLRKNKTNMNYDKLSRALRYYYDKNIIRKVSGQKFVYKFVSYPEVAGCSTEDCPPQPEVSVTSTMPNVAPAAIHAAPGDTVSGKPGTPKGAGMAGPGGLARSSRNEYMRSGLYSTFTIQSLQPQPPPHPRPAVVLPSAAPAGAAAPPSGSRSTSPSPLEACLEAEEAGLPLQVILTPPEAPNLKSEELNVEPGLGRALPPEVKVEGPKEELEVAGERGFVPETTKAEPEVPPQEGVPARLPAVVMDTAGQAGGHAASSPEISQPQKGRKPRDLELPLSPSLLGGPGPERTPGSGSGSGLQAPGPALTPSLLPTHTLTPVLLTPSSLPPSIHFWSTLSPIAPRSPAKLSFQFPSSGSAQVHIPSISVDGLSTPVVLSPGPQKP
# In short: as §1
# [3] = biological target: T3, GABPA (Homo sapiens, UniProt Q06546 1-454)
# T3 sequence: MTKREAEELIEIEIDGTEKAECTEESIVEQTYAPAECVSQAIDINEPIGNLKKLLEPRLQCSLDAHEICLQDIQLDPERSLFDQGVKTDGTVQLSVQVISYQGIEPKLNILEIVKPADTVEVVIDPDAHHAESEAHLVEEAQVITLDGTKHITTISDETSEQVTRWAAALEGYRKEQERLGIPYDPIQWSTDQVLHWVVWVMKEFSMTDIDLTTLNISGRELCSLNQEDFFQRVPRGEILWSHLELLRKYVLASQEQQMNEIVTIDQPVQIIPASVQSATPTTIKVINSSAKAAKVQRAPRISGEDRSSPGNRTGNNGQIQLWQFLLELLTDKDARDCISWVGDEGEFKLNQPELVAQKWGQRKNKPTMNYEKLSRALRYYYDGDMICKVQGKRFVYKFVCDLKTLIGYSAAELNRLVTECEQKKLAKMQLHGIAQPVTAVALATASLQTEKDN
# In short: as §1
# [4] = biological target: T4, ERG (Homo sapiens, UniProt P11308 1-479)
# T4 sequence: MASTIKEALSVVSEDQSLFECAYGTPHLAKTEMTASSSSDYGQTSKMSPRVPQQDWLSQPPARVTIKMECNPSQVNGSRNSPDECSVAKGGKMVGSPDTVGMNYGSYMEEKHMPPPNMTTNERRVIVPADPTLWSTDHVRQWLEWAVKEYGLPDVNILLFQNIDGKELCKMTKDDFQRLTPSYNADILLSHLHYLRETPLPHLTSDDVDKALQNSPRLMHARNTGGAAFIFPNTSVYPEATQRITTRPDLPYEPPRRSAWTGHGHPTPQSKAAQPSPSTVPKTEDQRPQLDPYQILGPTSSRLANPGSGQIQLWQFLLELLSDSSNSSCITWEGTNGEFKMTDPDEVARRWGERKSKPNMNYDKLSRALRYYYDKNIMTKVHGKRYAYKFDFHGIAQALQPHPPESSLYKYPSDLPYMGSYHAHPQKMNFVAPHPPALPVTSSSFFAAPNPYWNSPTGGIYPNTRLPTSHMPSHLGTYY
# In short: as §1
# [5] = biological target: ELF1 (Homo sapiens, UniProt P32519 1-619)
# In short: as §1
# [6] = biological target: T5, EHF (Homo sapiens, UniProt Q9NZC4 1-300)
# T5 sequence: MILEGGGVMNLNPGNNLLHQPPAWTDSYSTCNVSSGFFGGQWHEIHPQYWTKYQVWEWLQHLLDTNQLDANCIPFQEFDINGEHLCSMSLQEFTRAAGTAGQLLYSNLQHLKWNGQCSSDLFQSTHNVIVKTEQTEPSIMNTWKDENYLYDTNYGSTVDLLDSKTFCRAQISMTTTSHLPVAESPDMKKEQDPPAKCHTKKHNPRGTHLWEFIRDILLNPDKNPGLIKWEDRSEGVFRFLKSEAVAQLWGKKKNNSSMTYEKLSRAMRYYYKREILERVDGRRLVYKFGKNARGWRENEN
# In short: as §1
# [7] = biological target: SPI1 (Homo sapiens, UniProt P17947 1-270)
# In short: as §1
# [8] = biological target: SPIB (Homo sapiens, UniProt Q01892 1-262)
# In short: as §1
# [9] = biological target: T6, ELK3 (Homo sapiens, UniProt P41970 1-407)
# T6 sequence: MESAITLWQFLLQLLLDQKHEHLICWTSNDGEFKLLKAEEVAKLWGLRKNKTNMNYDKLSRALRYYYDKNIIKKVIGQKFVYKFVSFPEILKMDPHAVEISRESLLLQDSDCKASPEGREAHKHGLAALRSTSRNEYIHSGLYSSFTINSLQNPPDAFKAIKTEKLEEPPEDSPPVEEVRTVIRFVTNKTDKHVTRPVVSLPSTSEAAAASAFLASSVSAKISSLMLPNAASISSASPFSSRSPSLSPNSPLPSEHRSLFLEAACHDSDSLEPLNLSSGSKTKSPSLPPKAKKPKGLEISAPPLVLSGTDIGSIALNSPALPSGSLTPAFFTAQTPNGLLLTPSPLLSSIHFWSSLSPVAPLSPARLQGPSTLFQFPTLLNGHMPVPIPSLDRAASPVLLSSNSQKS
# In short: as §1
# Sequence of SPIB (Q01892 whole entry): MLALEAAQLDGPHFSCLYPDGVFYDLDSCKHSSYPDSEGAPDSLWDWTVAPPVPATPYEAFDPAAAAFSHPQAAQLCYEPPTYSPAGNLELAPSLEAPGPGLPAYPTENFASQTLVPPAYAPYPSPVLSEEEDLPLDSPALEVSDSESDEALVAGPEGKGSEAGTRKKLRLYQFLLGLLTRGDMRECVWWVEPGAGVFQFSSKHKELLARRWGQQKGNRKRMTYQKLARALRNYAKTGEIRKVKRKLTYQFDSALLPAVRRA
# Sequence of ELF1 (P32519 whole entry): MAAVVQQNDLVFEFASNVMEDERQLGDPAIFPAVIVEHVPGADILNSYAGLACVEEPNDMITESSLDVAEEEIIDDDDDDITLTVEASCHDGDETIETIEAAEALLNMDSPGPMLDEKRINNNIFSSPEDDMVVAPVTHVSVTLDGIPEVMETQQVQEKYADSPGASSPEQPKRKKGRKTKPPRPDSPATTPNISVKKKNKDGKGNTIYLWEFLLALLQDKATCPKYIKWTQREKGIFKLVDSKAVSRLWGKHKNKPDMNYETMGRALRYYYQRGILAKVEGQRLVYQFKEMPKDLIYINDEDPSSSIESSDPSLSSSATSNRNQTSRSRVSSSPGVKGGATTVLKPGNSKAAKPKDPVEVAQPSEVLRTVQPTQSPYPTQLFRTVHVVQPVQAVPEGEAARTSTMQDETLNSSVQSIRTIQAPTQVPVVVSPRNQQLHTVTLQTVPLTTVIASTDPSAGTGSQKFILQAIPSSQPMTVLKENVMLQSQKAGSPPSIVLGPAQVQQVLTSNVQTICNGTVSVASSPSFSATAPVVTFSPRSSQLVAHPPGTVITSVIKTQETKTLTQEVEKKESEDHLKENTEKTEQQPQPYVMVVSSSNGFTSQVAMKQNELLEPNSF
Sequence,binding signal [1],binding signal [2],binding signal [3],binding signal [4],binding signal [5],binding signal [6],binding signal [7],binding signal [8],binding signal [9]
ACGTCC,"1.59 fold enrichment (6-mer frequency, TF over GST control)","1.58 fold enrichment (6-mer frequency, TF over GST control)","1.61 fold enrichment (6-mer frequency, TF over GST control)","1.67 fold enrichment (6-mer frequency, TF over GST control)","1.55 fold enrichment (6-mer frequency, TF over GST control)","1.63 fold enrichment (6-mer frequency, TF over GST control)","1.49 fold enrichment (6-mer frequency, TF over GST control)","1.72 fold enrichment (6-mer frequency, TF over GST control)","1.85 fold enrichment (6-mer frequency, TF over GST control)"
CCGTTT,"1.47 fold enrichment (6-mer frequency, TF over GST control)","1.36 fold enrichment (6-mer frequency, TF over GST control)","1.33 fold enrichment (6-mer frequency, TF over GST control)","1.57 fold enrichment (6-mer frequency, TF over GST control)","1.29 fold enrichment (6-mer frequency, TF over GST control)","1.33 fold enrichment (6-mer frequency, TF over GST control)","1.56 fold enrichment (6-mer frequency, TF over GST control)","1.39 fold enrichment (6-mer frequency, TF over GST control)","1.35 fold enrichment (6-mer frequency, TF over GST control)"
AACAAC,"1.24 fold enrichment (6-mer frequency, TF over GST control)","1.31 fold enrichment (6-mer frequency, TF over GST control)","1.24 fold enrichment (6-mer frequency, TF over GST control)","1.29 fold enrichment (6-mer frequency, TF over GST control)","1.3 fold enrichment (6-mer frequency, TF over GST control)","1.29 fold enrichment (6-mer frequency, TF over GST control)","1.3 fold enrichment (6-mer frequency, TF over GST control)","1.23 fold enrichment (6-mer frequency, TF over GST control)","1.34 fold enrichment (6-mer frequency, TF over GST control)"
AATAAG,"1.22 fold enrichment (6-mer frequency, TF over GST control)","1.21 fold enrichment (6-mer frequency, TF over GST control)","1.31 fold enrichment (6-mer frequency, TF over GST control)","1.37 fold enrichment (6-mer frequency, TF over GST control)","1.24 fold enrichment (6-mer frequency, TF over GST control)","1.22 fold enrichment (6-mer frequency, TF over GST control)","1.27 fold enrichment (6-mer frequency, TF over GST control)","1.3 fold enrichment (6-mer frequency, TF over GST control)","1.23 fold enrichment (6-mer frequency, TF over GST control)"
CACGTT,"1.28 fold enrichment (6-mer frequency, TF over GST control)","1.35 fold enrichment (6-mer frequency, TF over GST control)","1.3 fold enrichment (6-mer frequency, TF over GST control)","1.28 fold enrichment (6-mer frequency, TF over GST control)","1.29 fold enrichment (6-mer frequency, TF over GST control)","1.24 fold enrichment (6-mer frequency, TF over GST control)","1.3 fold enrichment (6-mer frequency, TF over GST control)","1.21 fold enrichment (6-mer frequency, TF over GST control)","1.25 fold enrichment (6-mer frequency, TF over GST control)"
CTTCAG,"1.34 fold enrichment (6-mer frequency, TF over GST control)","1.25 fold enrichment (6-mer frequency, TF over GST control)","1.3 fold enrichment (6-mer frequency, TF over GST control)","1.32 fold enrichment (6-mer frequency, TF over GST control)","1.36 fold enrichment (6-mer frequency, TF over GST control)","1.34 fold enrichment (6-mer frequency, TF over GST control)","1.29 fold enrichment (6-mer frequency, TF over GST control)","1.28 fold enrichment (6-mer frequency, TF over GST control)","1.34 fold enrichment (6-mer frequency, TF over GST control)"
AGCAAT,"1.07 fold enrichment (6-mer frequency, TF over GST control)","1.15 fold enrichment (6-mer frequency, TF over GST control)","1.09 fold enrichment (6-mer frequency, TF over GST control)","1.11 fold enrichment (6-mer frequency, TF over GST control)","1.18 fold enrichment (6-mer frequency, TF over GST control)","1.1 fold enrichment (6-mer frequency, TF over GST control)","1.1 fold enrichment (6-mer frequency, TF over GST control)","1.18 fold enrichment (6-mer frequency, TF over GST control)","1.05 fold enrichment (6-mer frequency, TF over GST control)"

# Source: PMC7862700, “An all-to-all approach to the identification of sequence-specific readers for epigenetic DNA modifications on cytosine”
